Reference: PubChem BioAssay (NCATS)
Values joined by “and” are separate entries in the source; they are usually repeats but may differ in a detail not shown here. Equal values may be shown once. Results filed as inconclusive are left out. Entries that show only a call come without a potency. Active and inactive are the calls of the source. The call rests on the fitted dose curve; in most records, active means well fitted cell-killing curve with a large enough effect; inconclusive means small, poorly fitted or top-dose-only effect; inactive means no such curve, though single readings can be large or run the other way.

Assay: qHTS of pediatric cancer cell lines to identify multiple opportunities for drug repurposing: Confirmatory screen for U-2 OS cells (AID 1347122); further: nearly all actives have a fitted effect of over 65% in size
Settings: U-2 OS osteosarcoma cell viability; series mostly up to 45.9 µM
Procedure, shortened: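 Viability after 48 h compound treatment at 37C, 500-1,000 cells/well, read as ATP luminescence with CellTiter-Glo. Primary screens used 11-point (MIPE, 0.78 nM-46 µM) or 8-point (NPC, 0.59 nM-46 µM) final concentrations; follow-up screens used 11-point dilutions.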
Potency means the concentration at half of the fitted maximal effect.

Structure (SMILES) | Potency
Cc1ccc(Nc2nccc(N(C)c3ccc4c(C)n(C)nc4c3)n2)cc1S(N)(=O)=O | 18.5 µM (active)
CN(C)c1ccc2nc3ccc(=[N+](C)C)cc-3sc2c1 | 2.93 µM (active)
CS(=O)(=O)OCCCCOS(C)(=O)=O | inactive
Cc1ccc(NC(=O)c2ccc(CN3CCN(C)CC3)cc2)cc1Nc1nccc(-c2cccnc2)n1 | inactive
Nc1ccn([C@@H]2O[C@H](CO)[C@@H](O)C2O)c(=O)n1 (stereo partly specified) | inactive
CN(C)c1ccc(O)c2c1C[C@H]1C[C@H]3[C@H](N(C)C)C(=O)C(C(N)=O)=C(O)[C@@]3(O)C(=O)C1=C2O | inactive
O=C(NCC1CCCCN1)c1cc(OCC(F)(F)F)ccc1OCC(F)(F)F (stereo unspecified) | inactive
CCCCc1ccc2nc(NC(=O)OC)[nH]c2c1 | 0.329 µM (active)
Clc1ccc(C(Cn2ccnc2)OCc2ccc(Sc3ccccc3)cc2)c(Cl)c1 (stereo unspecified) | 18.5 µM (active)
Oc1ccc(-c2nc(-c3ccc(F)cc3)c(-c3ccncc3)[nH]2)cc1 | inactive
CCCOc1ccc2nc(NC(=O)OC)[nH]c2c1 | 2.08 µM (active)
Cc1nc(Nc2ncc(C(=O)Nc3c(C)cccc3Cl)s2)cc(N2CCN(CCO)CC2)n1 | 3.29 µM (active)
C[C@]12CCC(=O)C=C1CC[C@@H]1[C@H]2[C@@H](O)C[C@@]2(C)[C@H]1CC[C@]2(O)C(=O)CO | inactive
Nc1ncn([C@H]2C[C@H](O)[C@@H](CO)O2)c(=O)n1 | inactive
CCN(CC)C(=S)SSC(=S)N(CC)CC | 11.7 µM (active)
c1cnc2cc3c(cc2n1)C1CNCC3C1 | inactive
O=C1c2c(O)cc(O)cc2OC(c2ccc(O)c(O)c2)C1O (stereo unspecified) | inactive
CCN(CC)CCOc1ccc(Nc2ncc3cc(-c4c(Cl)cccc4Cl)c(=O)n(C)c3n2)cc1 | 0.657 µM (active)
CC[C@]1(O)C[C@H]2CN(CCc3c([nH]c4ccccc34)[C@@](C(=O)OC)(c3cc4c(cc3OC)N(C=O)[C@H]3[C@@](O)(C(=O)OC)[C@H](OC(C)=O)[C@]5(CC)C=CCN6CC[C@]43[C@@H]65)C2)C1 | 414 nM (active) and 585 nM (active)
CCN(CCO)CCCC(C)Nc1ccnc2cc(Cl)ccc12 (stereo unspecified) | inactive
O=C(CCc1ccc(O)cc1)c1c(O)cc(O)cc1O | inactive
Nc1nc(OCc2ccccc2)c2[nH]cnc2n1 | inactive
CCOc1cc(CC(=O)N[C@@H](CC(C)C)c2ccccc2N2CCCCC2)ccc1C(=O)O | inactive
Cc1c(C(=O)NN2CCCCC2)nn(-c2ccc(Cl)cc2Cl)c1-c1ccc(Cl)cc1 | 16.5 µM (active)
CC(C)C[C@H](NC(=O)[C@H](Cc1ccccc1)NC(=O)c1cnccn1)B(O)O | 0.0585 µM (active)
Nc1nc(Cl)nc2c1ncn2[C@H]1C[C@H](O)[C@@H](CO)O1 | inactive
